Hits are enriched below; roughly 3.2% of the tested compounds scored in any of these assays.
Ecoli rRNA inh: selective bacterial rRNA inhibition in E. coli | AID 720706 | GFP signal change (wild-type ribosome), % (test concentration not listed) | E. coli WT GFP vs humanized-ribosome RFP mutants, fluorescence, 24 h; hits give low values; DMSO median 0, no signal -100 | 350,000 compounds, 1.6% hits;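 active means significant combined selectivity score with lowered wild-type GFP, culture density cut under 30%, mutant RFP and density less affected; inactive means any of these conditions unmet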
DENV2 CPE: inhibitors of DENV2 cytopathic effect. DENV2-infected cells, cytopathic effect rescue, plate reader. CPE inhibition, % at 9.99 µM. 350,000 compounds, 1.7% hits; in the data active means CPE inhibition above about 20%, passing the limit was not always enough; tested in BHK-21 cells
CaV13 FRET inh: Disruptors of the CACNA1D IQ motif to Ca2+-dependent inactivation inhibitor domain association, primary screening, Förster resonance energy transfer in intact living …; HEK cells, CFP/YFP FRET ICDI-IQ, plate reader, 10 min; percent FRET-ratio fall versus neutral wells; inhibition, % at 12.3 µM; 340,000 compounds, 0.098% hits;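 active means mean replicate inhibition of at least 30% and at least 1% of replicates passing that level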
PGC1a acetyl inh: PGC1a acetylation modulation, inhibitor mode; U2OS PGC1a acetylation, AlphaScreen anti-acetyl-lysine; with virally co-expressed GCN5 acetyltransferase; inhibition, % at 15.6 µM; 350,000 compounds, 0.17% hits; AID 651687;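 active means every replicate shows inhibition of at least 40%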
ERAP1 HTS inh: ERAP1 (human) enzyme inhibition; Q9NZ08; recombinant ERAP1, Leu-AMC fluorescence, 60 min; inhibition, % at 10.7 µM; 340,000 compounds, 0.15% hits; AID 652197;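 active means mean replicate inhibition of at least 30%, or all replicates individually reaching that 30% level; inactive means mean below 30% and not every replicate reaching it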
Target sequence (Q9NZ08 whole entry, looked up): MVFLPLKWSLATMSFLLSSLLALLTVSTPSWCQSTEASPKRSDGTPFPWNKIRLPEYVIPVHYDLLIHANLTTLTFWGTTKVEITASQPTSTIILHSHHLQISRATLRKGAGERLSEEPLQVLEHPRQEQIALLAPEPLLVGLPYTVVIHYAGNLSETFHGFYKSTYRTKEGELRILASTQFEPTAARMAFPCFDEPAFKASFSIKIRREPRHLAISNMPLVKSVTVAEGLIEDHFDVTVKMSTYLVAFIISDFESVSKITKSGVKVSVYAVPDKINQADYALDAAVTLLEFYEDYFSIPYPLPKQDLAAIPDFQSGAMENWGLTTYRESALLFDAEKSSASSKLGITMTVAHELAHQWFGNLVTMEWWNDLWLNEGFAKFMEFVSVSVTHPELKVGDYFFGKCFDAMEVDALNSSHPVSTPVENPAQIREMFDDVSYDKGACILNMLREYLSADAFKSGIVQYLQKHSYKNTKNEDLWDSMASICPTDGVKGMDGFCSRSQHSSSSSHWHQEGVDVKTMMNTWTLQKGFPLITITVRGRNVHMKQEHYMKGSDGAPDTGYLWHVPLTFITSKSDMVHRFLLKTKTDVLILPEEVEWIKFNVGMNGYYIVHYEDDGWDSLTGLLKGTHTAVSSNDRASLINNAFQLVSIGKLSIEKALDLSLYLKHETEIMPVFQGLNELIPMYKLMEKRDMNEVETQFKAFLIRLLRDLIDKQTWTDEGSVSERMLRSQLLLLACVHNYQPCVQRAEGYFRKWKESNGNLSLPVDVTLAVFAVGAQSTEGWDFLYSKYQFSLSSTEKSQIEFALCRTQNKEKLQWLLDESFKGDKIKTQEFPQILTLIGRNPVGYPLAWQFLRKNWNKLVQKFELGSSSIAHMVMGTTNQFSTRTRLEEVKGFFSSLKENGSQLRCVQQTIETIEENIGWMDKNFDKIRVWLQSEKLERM
INS-1E GSIS act: primary screen for activators of insulin secretion dependent on glucose, INS-1E cells, GLuc reporter luminescence; INS-1E GLuc reporter insulin secretion, 2-3 h; activation, % at 16.6 µM; 370,000 compounds, 0.61% hits; AID 743287;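 active means lowest replicate activation of at least 40%, so every replicate reaches that level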
Numbers stand for hits; ! = not active in a repeat.

Screening Cc1noc(C)c1NC(=O)Nc1ccc2c(c1)C(=O)N([C@@H](C)CO)C[C@@H](C)[C@@H](CN(C)Cc1ccc(C(F)(F)F)cc1)O2 returned Ecoli rRNA inh inactive, DENV2 CPE inactive, PGC1a acetyl inh inactive, ERAP1 HTS inh inactive and INS-1E GSIS act inactive.
Screening COc1ccc(Cc2nnc(NC(=O)Cc3cccs3)s2)cc1OC returned CaV13 FRET inh inactive, PGC1a acetyl inh inactive and INS-1E GSIS act 153.
`O=c1[nH]c2nc(Cl)nc(Cl)c2[nH]1` gave Ecoli rRNA inh inactive, DENV2 CPE inactive, CaV13 FRET inh inactive, PGC1a acetyl inh 74, ERAP1 HTS inh inactive and INS-1E GSIS act inactive.
Screening Cc1nc(CCNC(=O)Cc2ccc(Cl)cc2)cs1 returned Ecoli rRNA inh inactive, DENV2 CPE inactive, CaV13 FRET inh 39, ERAP1 HTS inh inactive and INS-1E GSIS act inactive.
`COc1cc(CN2CC3(CN(C(C)=O)C3)c3c([nH]c4cc(OC)ccc34)[C@H]2CO)cc(OC)c1` gave Ecoli rRNA inh inactive, DENV2 CPE inconclusive, PGC1a acetyl inh inactive and INS-1E GSIS act inactive.
`Fc1ccc(NC(=S)N2CCN(c3ccccn3)CC2)cc1Cl` gave Ecoli rRNA inh -21.8, DENV2 CPE inactive, CaV13 FRET inh inactive, PGC1a acetyl inh inactive, ERAP1 HTS inh inactive and INS-1E GSIS act inactive.
For CC(C)c1ccc(/C=N/NC(=O)c2cc(-c3cccc([N+](=O)[O-])c3)n[nH]2)cc1 the results were Ecoli rRNA inh inactive, DENV2 CPE 33.8, CaV13 FRET inh inactive, PGC1a acetyl inh inactive, ERAP1 HTS inh inactive and INS-1E GSIS act inactive.
Screening C[C@@H]1CN([C@@H](C)CO)S(=O)(=O)c2ccc(C3=CCCCC3)cc2O[C@H]1CN(C)S(=O)(=O)c1ccc(F)cc1 returned Ecoli rRNA inh inactive, DENV2 CPE inconclusive, PGC1a acetyl inh inactive, ERAP1 HTS inh inactive and INS-1E GSIS act inactive.
C[C@@H]1CN([C@H](C)CO)C(=O)c2cc(NC(=O)Nc3ccc(F)cc3)ccc2O[C@@H](C)CCCCO[C@H]1CN(C)S(=O)(=O)c1cccs1 was read as Ecoli rRNA inh inactive, DENV2 CPE 47!, CaV13 FRET inh inactive, PGC1a acetyl inh inactive, ERAP1 HTS inh inactive and INS-1E GSIS act inactive.
O=C(Nc1ccccc1)Nc1nc(-c2ccc(Cl)cc2)cs1 was read as Ecoli rRNA inh -18, CaV13 FRET inh inactive, PGC1a acetyl inh inactive and ERAP1 HTS inh inactive.
COc1ccc(NC(=O)Nc2cccc3c2O[C@@H](CN(C)C(=O)Nc2ccc(OC)cc2)[C@H](C)CN([C@H](C)CO)C3=O)cc1 was read as Ecoli rRNA inh inactive, DENV2 CPE inactive, PGC1a acetyl inh inactive, ERAP1 HTS inh inactive and INS-1E GSIS act inactive.
For C[C@@H]1CN([C@@H](C)CO)C(=O)c2cc(NC(=O)Nc3cccc4ccccc34)ccc2O[C@H]1CN(C)C(=O)Nc1ccc(F)cc1 the results were Ecoli rRNA inh inactive, DENV2 CPE inactive, PGC1a acetyl inh inactive, ERAP1 HTS inh inactive and INS-1E GSIS act inactive.
For CCC[C@@H](CNC)NC[C@H](Cc1ccccc1)NCCCCc1ccccc1 the results were Ecoli rRNA inh inactive, DENV2 CPE inactive, CaV13 FRET inh inactive, PGC1a acetyl inh inactive, ERAP1 HTS inh inactive and INS-1E GSIS act inactive.
`COc1ccc(C(=O)/C=C/C(=O)N(Cc2ccccc2)C(C(=O)NC2CCCCC2)c2ccncc2)c(O)c1` (stereo not drawn) gave Ecoli rRNA inh inactive, DENV2 CPE 40.8, CaV13 FRET inh inactive, PGC1a acetyl inh inactive, ERAP1 HTS inh inactive and INS-1E GSIS act inactive.
Screening CC(C)(C)NC(=O)C(c1cccc2ccccc12)n1c(=O)c(-c2ccco2)nc2ccccc21 (stereo not drawn) returned Ecoli rRNA inh inactive, DENV2 CPE inactive, CaV13 FRET inh inactive and INS-1E GSIS act inactive.
For Clc1ccc2c(c1)C1CC2CCN1Cc1ccccc1 (stereo not drawn) the results were Ecoli rRNA inh inactive, DENV2 CPE inactive, CaV13 FRET inh inactive, PGC1a acetyl inh inactive and INS-1E GSIS act inactive.
Cc1[nH]c2ccccc2c1/C=N/NC(=O)Nc1ccccc1 was read as Ecoli rRNA inh -20, DENV2 CPE inactive, CaV13 FRET inh inactive, PGC1a acetyl inh inactive, ERAP1 HTS inh inactive and INS-1E GSIS act inactive.
c1ccc(CCCCN2C(Nc3ccccc3)=NC[C@@H]2Cc2ccccc2)cc1 was read as Ecoli rRNA inh inactive, DENV2 CPE 24, CaV13 FRET inh inactive, PGC1a acetyl inh inactive, ERAP1 HTS inh inactive and INS-1E GSIS act inactive.
CCCN(C)C1CN(Cc2cn(Cc3ccc(C)cc3)nn2)S(=O)(=O)C1 (stereo not drawn) was read as Ecoli rRNA inh inactive, DENV2 CPE 25.2, CaV13 FRET inh inactive, ERAP1 HTS inh inactive and INS-1E GSIS act inactive.
For CO[C@H]1CN(C)C(=O)c2cc(NC(=O)Cc3ccccc3)ccc2OC[C@@H](C)N(C(C)=O)C[C@H]1C the results were Ecoli rRNA inh inactive, DENV2 CPE inactive, PGC1a acetyl inh inactive, ERAP1 HTS inh inactive and INS-1E GSIS act inactive.
Screening O=C(c1cnn(C(=O)c2ccco2)c1)c1cc(Cl)cc(Cl)c1O returned Ecoli rRNA inh -25.0, DENV2 CPE inactive, CaV13 FRET inh inactive, PGC1a acetyl inh inactive, ERAP1 HTS inh inactive and INS-1E GSIS act inactive.
Screening CN(C)CCNc1oc(COc2ccc(-c3ccccc3)cc2)nc1C#N returned Ecoli rRNA inh -35.6, DENV2 CPE inactive, CaV13 FRET inh inactive, PGC1a acetyl inh 58.5, ERAP1 HTS inh inactive and INS-1E GSIS act inactive.
`C[C@@H]1CN([C@@H](C)CO)C(=O)c2cccc(NC(=O)c3cnccn3)c2O[C@@H]1CN(C)S(C)(=O)=O` gave Ecoli rRNA inh inactive, DENV2 CPE inactive, PGC1a acetyl inh inactive, ERAP1 HTS inh inactive and INS-1E GSIS act inactive.
For O=C(Nc1ccccc1F)N1[C@@H]2CNC[C@H]1C2c1ccc(-c2ccccc2)cc1 (stereo partly drawn) the results were Ecoli rRNA inh inactive, DENV2 CPE inactive, PGC1a acetyl inh inactive, ERAP1 HTS inh inactive and INS-1E GSIS act inactive.
Screening C[C@H](CO)N1C[C@H](C)[C@@H](CN(C)C(=O)Nc2ccc(C(F)(F)F)cc2)Oc2ccc(NC(=O)Cn3cnnn3)cc2CC1=O returned Ecoli rRNA inh inactive, DENV2 CPE inactive, PGC1a acetyl inh inactive, ERAP1 HTS inh inactive and INS-1E GSIS act inactive.
`CCCCCOc1ccc(NC(=O)c2cc(SC)ccc2Cl)cc1` gave CaV13 FRET inh inactive, PGC1a acetyl inh inactive and INS-1E GSIS act inactive.
O=C(O)CSc1ccn(Cc2ccccc2)c1 was read as Ecoli rRNA inh inactive, DENV2 CPE 51, CaV13 FRET inh inactive, PGC1a acetyl inh inactive, ERAP1 HTS inh inactive and INS-1E GSIS act inactive.
Screening COc1ccc(/C=C/C(=O)NC(=S)Nc2cc([N+](=O)[O-])ccc2O)cc1OC returned Ecoli rRNA inh -17, DENV2 CPE inactive, CaV13 FRET inh inactive, ERAP1 HTS inh inactive and INS-1E GSIS act inactive.
For COCC(=O)N1[C@H](CO)[C@H](c2ccccc2-c2ccccc2)[C@@H]1C#N the results were Ecoli rRNA inh inactive, DENV2 CPE 45, PGC1a acetyl inh inactive, ERAP1 HTS inh inactive and INS-1E GSIS act inactive.
